Records with an inconclusive call do not appear. Unmarked numbers belong to inactive results. Calls of active or inactive are those of the source. The call rests on the fitted dose curve; in most records, active means well fitted curve in the direction sought with a large enough effect; inconclusive means small, poorly fitted or top-dose-only effect, or another doubt; inactive means no such curve, though single readings can be large; an effect the other way counts as inactive or inconclusive.
What follows are molecules tested against Rap guanine nucleotide exchange factor 4 (Homo sapiens) (UniProt Q8WZA2) (assay: Confirmatory qHTS for agonist of cAMP-regulated guanine nucleotide exchange factor 4 (EPAC2) (AID 1645884;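 further: nucleotide exchange releases bodipy-GDP from Rap1 and this lowers its fluorescence; nearly all actives have a fitted effect of over 65% in size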)). Conditions: EPAC2 GEF activity, Rap1B-BODIPY-GDP fluorescence; series mostly up to 154 µM; activation: at the top concentration.
On the % scale 0 is the no-effect control and ±100 the full control effect.

Sequence of Rap guanine nucleotide exchange factor 4 (Homo sapiens) (Q8WZA2 whole entry, looked up): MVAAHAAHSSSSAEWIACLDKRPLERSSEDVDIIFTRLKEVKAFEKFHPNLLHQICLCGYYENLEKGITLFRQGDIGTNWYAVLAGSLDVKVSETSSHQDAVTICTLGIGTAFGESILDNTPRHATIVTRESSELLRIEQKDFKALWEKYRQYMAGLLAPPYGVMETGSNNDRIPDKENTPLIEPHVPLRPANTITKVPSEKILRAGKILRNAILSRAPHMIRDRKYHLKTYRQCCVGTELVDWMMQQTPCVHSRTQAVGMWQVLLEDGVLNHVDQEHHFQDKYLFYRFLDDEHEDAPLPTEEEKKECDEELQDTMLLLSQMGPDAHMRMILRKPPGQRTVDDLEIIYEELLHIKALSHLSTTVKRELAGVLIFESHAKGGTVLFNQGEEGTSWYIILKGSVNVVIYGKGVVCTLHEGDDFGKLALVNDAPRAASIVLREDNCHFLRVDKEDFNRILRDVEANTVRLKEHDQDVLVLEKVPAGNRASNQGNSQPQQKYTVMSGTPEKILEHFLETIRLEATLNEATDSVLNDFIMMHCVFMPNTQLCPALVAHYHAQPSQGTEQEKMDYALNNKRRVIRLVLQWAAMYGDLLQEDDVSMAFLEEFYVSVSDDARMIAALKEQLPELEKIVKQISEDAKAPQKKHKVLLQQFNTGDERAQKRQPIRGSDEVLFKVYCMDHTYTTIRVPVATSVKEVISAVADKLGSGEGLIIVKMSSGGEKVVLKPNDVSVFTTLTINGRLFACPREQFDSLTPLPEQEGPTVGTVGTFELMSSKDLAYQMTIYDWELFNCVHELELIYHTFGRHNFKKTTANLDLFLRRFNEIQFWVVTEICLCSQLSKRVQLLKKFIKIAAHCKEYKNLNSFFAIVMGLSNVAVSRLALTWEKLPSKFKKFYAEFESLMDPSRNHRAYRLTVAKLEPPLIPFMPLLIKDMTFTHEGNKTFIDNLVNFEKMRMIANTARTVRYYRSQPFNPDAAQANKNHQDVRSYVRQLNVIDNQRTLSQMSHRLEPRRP

Row | SMILES | activation
1 | CC(C)(C)c1nc(-c2ccccc2)nc2c1OCCC2 | -5.96%
2 | COc1cc(NC(=S)NCCC(c2ccccc2)c2ccccc2)cc(OC)c1 | 6.66% [at 17.1 µM, percent relative to cAMP agonist control]
3 | CCCn1c(N)c(C(=O)CSc2n[nH]c(-c3ccc(C)cc3)n2)c(=O)[nH]c1=O | -9.05%

Each molecule was assayed against Rap guanine nucleotide exchange factor 4 (Homo sapiens) (UniProt Q8WZA2) (assay: Confirmatory qHTS for antagonist of cAMP-regulated guanine nucleotide exchange factor 4 (EPAC2) (AID 1645885; further: nearly all actives have a fitted effect of over 25% in size; further: potency means the concentration at half of the fitted maximal effect)). Conditions: EPAC2 Rap1B-BODIPY-GDP exchange fluorescence, biochemical; series mostly up to 12.7 µM; activity change, negative = inhibition: at the top concentration.

Row | SMILES | activity change, negative = inhibition | outcome | Potency
4 | CCCCC(=O)N(c1ccc(C(=O)O)cc1)c1nc(-c2ccc(Cl)cc2)c(CC)s1 | -17% |  | 
5 | COc1ccc(N2CCN(C(=O)CCc3ccccc3OC)CC2)cc1 | 9.81% [at 114 µM] |  | 
6 | CC(C)(C)[C@H](N)C(=O)N[C@H]1CCC2C3CC=C4C[C@@H](O)CC[C@]4(C)C3CC[C@@]21C (stereo partly specified) | -12.6% |  | 
7 | CC(C)CNC(=O)c1c(-c2ccccc2)c(-c2ccccc2)nn(C)c1=O |  | inactive [at 12.7 µM] | 
8 | C/C(=N\N1C(=O)c2ccccc2NC1c1ccco1)c1ccccc1O (stereo unspecified) | -27.7% [at 114 µM] |  | 
9 | CC(OC(=O)CCN1C(=O)C2CC=CCC2C1=O)C(=O)Nc1cccc(C#N)c1 (stereo unspecified) | -1.04% |  | 
10 | CN(C)C(=S)Oc1ccccc1-c1ccccc1OC(=S)N(C)C |  | inactive | 
11 | Cc1ccccc1OCCC(=O)OCC(=O)N1CCN(S(=O)(=O)c2ccc(Cl)cc2)CC1 | -7.96% |  | 
12 | COc1cccc2c(N/N=C/c3ccco3)cc(C)nc12 |  | inactive | 
13 | O=c1oc2cc(O)ccc2cc1-c1nc2ccccc2o1 |  |  | 84.9 µM (active)
14 | CCOc1ccc(CCNc2ncnc3onc(-c4ccc(Cl)cc4)c23)cc1OCC | 12.6% |  | 
15 | O=C1NC(=O)C2(N1)C(=O)c1cccc3cccc2c13 (stereo unspecified) |  |  | 47.8 µM (active)
16 | COC1=CC(=O)c2c(ccc3ncnc(N)c23)C1=O |  |  | 26.9 µM (active)
